Results published in ChEMBL document CHEMBL1201862, “PubChem BioAssay data set” (2004).
Screen size: about 400,000 compounds; about 1,900 (0.47%) were called active. Another 14% or so got no clear call; they are omitted. How the calls were made is not given here. The entries come from a sample that favours actives as a whole.

What follows are compounds tested against Ataxin-2 (Homo sapiens) (UniProt Q99700) (assay: qHTS for Inhibitors of ATXN expression.).
Type: functional

Sequence of Ataxin-2 (Homo sapiens) (Q99700 whole entry): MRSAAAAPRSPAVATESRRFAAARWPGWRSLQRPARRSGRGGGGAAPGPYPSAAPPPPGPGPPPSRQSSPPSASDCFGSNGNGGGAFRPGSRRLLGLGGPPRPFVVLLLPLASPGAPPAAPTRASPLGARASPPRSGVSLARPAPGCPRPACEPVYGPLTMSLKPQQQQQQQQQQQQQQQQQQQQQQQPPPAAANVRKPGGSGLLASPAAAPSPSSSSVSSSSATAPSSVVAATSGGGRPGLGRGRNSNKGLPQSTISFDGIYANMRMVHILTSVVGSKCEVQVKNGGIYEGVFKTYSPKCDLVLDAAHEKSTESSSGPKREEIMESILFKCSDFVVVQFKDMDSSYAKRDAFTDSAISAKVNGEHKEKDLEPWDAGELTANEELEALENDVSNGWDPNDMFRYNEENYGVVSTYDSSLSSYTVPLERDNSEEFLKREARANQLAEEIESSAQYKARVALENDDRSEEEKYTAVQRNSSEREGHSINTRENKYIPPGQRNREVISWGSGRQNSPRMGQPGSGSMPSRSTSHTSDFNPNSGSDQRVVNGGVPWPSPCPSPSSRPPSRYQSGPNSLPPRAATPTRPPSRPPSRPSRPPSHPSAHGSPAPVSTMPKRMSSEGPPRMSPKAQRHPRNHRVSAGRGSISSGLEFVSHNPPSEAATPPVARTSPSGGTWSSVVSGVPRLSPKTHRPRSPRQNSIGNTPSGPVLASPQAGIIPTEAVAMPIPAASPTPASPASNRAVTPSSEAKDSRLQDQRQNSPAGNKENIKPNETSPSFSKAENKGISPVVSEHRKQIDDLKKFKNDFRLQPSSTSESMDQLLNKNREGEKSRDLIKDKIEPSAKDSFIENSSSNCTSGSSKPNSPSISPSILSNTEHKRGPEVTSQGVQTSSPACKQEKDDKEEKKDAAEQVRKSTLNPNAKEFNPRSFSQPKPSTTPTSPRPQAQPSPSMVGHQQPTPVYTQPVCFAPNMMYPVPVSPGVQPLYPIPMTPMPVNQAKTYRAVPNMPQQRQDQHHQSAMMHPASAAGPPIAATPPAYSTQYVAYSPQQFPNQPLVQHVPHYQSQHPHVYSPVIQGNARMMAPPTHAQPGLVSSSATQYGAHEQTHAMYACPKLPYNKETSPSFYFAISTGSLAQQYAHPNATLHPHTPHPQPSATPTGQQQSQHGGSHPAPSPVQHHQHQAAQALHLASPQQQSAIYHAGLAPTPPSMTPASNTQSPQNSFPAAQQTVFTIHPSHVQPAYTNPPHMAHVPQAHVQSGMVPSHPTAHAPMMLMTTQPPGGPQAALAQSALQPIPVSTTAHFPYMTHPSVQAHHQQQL

Row | SMILES | Potency
1 | Clc1cccc(N2Cc3cc(-c4ccccc4)ccc3-n3nncc3C2)c1 | 39.8 µM (active)
2 | CC(Cc1ccccc1)NC(=O)CCCCC(=O)NC(C)Cc1ccccc1 (centres undefined) | inactive
3 | CC[C@H](C)/C=C(C)/C=C/C1=CC2=C(Cl)C(=O)[C@](C)(OC(C)=O)C(=O)C2=CO1 | 28.2 µM (active)
4 | CCOC(=O)c1c(N)n(Cc2ccco2)c2nc3ccccc3nc12 | inactive
5 | CC[C@@H]1CN2CCc3cc(OC)c(OC)cc3[C@H]2C[C@@H]1C[C@@H]1NCCc2cc(O)c(OC)cc21 | 0.0631 µM (active)
6 | COc1ccc(Br)cc1CNCCc1ccc2c(c1)OCO2 | inactive
7 | CC1=NCCc2c1[nH]c1cc(O)ccc21 | inactive
8 | CCOCCSc1nc2c(c(-c3cccs3)c1C#N)CC/C2=C/c1cccs1 | inactive
9 | O=C1NC(=S)NC(=O)C1=NNc1ccc2c(c1)OCCO2 | 44.7 µM (active)
10 | Cc1cnc(SCc2ccccn2)nc1C1CCCN(C(=O)c2scc3c2CCCC3)C1 (centres undefined) | 25.1 µM (active)
11 | CC(C)Sc1nc2[nH]cnc(N)c-2n1 | inactive
12 | Nc1c2c(nc3ccccc13)CCN(Cc1ccccc1)C2 | inactive
13 | Brc1cccc(CNCCc2ccc3c(c2)OCO3)c1 | inactive
14 | O=C1CN=C(c2ccccc2)c2cc(Cl)ccc2N1Cc1ccc(Cl)cc1 | 28.2 µM (active)
15 | Oc1nc2ccccc2n1C1CCN(C(c2cccs2)c2nnnn2Cc2ccccc2)CC1 (centres undefined) | 22.4 µM (active)
16 | COc1cccc(C(c2nnnn2C2CCCC2)N2CCC3(CC2)C(=O)NCN3c2ccccc2)c1OC (centres undefined) | 39.8 µM (active)
17 | O=C(NN1C(=O)C2C3C=CC(C4CC34)C2C1=O)c1cccc(Br)c1 (centres undefined) | inactive
18 | CCCCn1c(NS(=O)(=O)c2ccccc2)c(C(=O)OCC)c2nc3ccccc3nc21 | inactive
19 | CCC(C)NC(=O)c1c(N)n(CC2CCCO2)c2nc3ccccc3nc12 (centres undefined) | inactive
20 | N=C(N)N/N=C/c1cn(-c2ccccc2)nc1-c1cccs1 | 11.2 µM (active)

Row | SMILES | Potency
21 | CN(C)c1c([N+](=O)[O-])cc(N2C(=O)C=CC2=O)cc1[N+](=O)[O-] | 25.1 µM (active)
22 | CC(C)OC(=O)c1c(N)n(CC2CCCO2)c2nc3ccccc3nc12 (centres undefined) | inactive
23 | COc1cccc(C(c2nnnn2C(C)(C)C)N2CCC3(CC2)C(=O)NCN3c2ccccc2)c1OC (centres undefined) | 39.8 µM (active)
24 | CCOC(=O)[C@]12Cc3ccccc3[C@H]1N(C)C(=O)c1cc(OC)ccc12 | 31.6 µM (active)
25 | O=C1C2(Cl)C3(Cl)C4(Cl)C(Cl)(Cl)C5(Cl)C3(Cl)C1(Cl)C5(Cl)C24Cl (centres undefined) | 39.8 µM (active)
26 | COCCCNC(=O)c1c(NC(=O)c2ccccc2Cl)n(Cc2ccccc2)c2nc3ccccc3nc12 | inactive
27 | CCOC(=O)[C@]12Cc3ccccc3[C@H]1N(C(C)C)C(=O)c1cc(OC)ccc12 | 17.8 µM (active)
28 | CC(C)CCNC(=O)c1c(N)n(CC2CCCO2)c2nc3ccccc3nc12 (centres undefined) | inactive
29 | O=C(NNC(=O)C12CC3CC(CC(C3)C1)C2)c1ccccc1F | inactive
30 | COc1ccc(-c2nc(CN3C(=O)CN=C(c4ccccc4)c4cc(Cl)ccc43)c(C)o2)cc1 | 35.5 µM (active)
31 | CC(C)c1ccc(N2C(=O)NC(=O)/C(=C/C=C/c3ccco3)C2=O)cc1 | 39.8 µM (active)
32 | COc1ccc2[nH]c(C)c(CCNCc3cn(C)c4ccccc34)c2c1 | 17.8 µM (active)
33 | COc1ccc(-n2c(/C=C/c3ccc(O)cc3)nc3ccccc3c2=O)cc1 | inactive
34 | Cc1cccc(OP(N)(=O)Oc2cccc(C)c2)c1 | inactive
35 | COP(=O)(OC)c1nc(-c2cccc3ccccc23)oc1NCCc1ccccc1 | inactive
36 | CCCCCc1nc2c(c(=O)c3ccccc3n2C)c(=O)n1C1CCCCCC1 | 31.6 µM (active)
37 | O=c1ccc2cc(OC3O[C@H](CO)[C@@H](O)[C@H](O)[C@H]3O)c(O)cc2o1 (some centres undefined) | inactive
38 | COC(=O)Cn1cc(C=C2C(=O)N(C)C(=O)N(C)C2=O)c2ccccc21 | inactive
39 | Cc1ccc(C)c(S(=O)(=O)Nc2ccc3c(c2)CCCN3C(=O)c2cccs2)c1 | 39.8 µM (active)
40 | COc1cccc(C(c2nnnn2Cc2ccccc2)N2CCC3(CC2)C(=O)NCN3c2ccccc2)c1OC (centres undefined) | 39.8 µM (active)

Row | SMILES | Potency
41 | O=c1cc(C(F)(F)F)c2cc3c4c(c2o1)CCCN4CCC3 | inactive
42 | C[n+]1c2cc(N)ccc2cc2ccc(N)cc21 | inactive
43 | Cc1n[nH]c2ccc(-c3cncc(OC[C@@H](N)Cc4c[nH]c5ccccc45)c3)cc12 | 11.2 µM (active)
44 | CCCCn1nnnc1C(c1cccc(OC)c1OC)N1CCC2(CC1)C(=O)NCN2c1ccccc1 (centres undefined) | 39.8 µM (active)
45 | O=c1ccc2cc(O[C@@H]3O[C@H](CO)[C@@H](O)[C@H](O)[C@H]3O)c(O)cc2o1 | inactive
46 | CCC(C)NC(=O)c1c(N)n(CCCOC)c2nc3ccccc3nc12 (centres undefined) | inactive
47 | C=C1C(=O)O[C@@H]2C[C@@H](C)[C@@H]3C=CC(=O)[C@@]3(C)[C@@H](O)[C@H]12 | 20 µM (active)
48 | Cc1cc(N(CCCl)CCCl)ccc1C=Cc1ccncn1 | inactive
49 | CC(C)CNC(=O)c1c(N)n(Cc2ccco2)c2nc3ccccc3nc12 | inactive
50 | CCCCCCCCN1C(=O)[C@H](CC(=O)NCCc2ccccc2OC)C[C@@]2(C(=O)OC)CCCCC=C12 | 25.1 µM (active)
51 | Cc1c(C)n(O)c2ccc3nonc3c12 | inactive
52 | Cc1cc2c(C(F)(F)F)cc(=O)oc2c2c1NCCC2 | inactive
53 | c1ccc(-c2cc(-c3ccccc3)[n+](-c3ccccc3)c(-c3ccccc3)c2)cc1 | 25.1 µM (active)
54 | CCC(C(=O)Nc1ccc(Cl)cc1)N1CCCC1=O (centres undefined) | inactive
55 | O=c1[nH]c2ccccc2n1C1CCN(CCCC(c2ccc(F)cc2)c2ccc(F)cc2)CC1 | 31.6 µM (active)
56 | C/C(=C\c1ccc(N(C)C)cc1)[N+](=O)[O-] | 22.4 µM (active)
57 | Cc1cc(=O)oc2cc3c(cc12)CCCN3 | inactive
58 | O=[N+]([O-])c1ccc(Sc2nc3ccccc3o2)c([N+](=O)[O-])c1 | 25.1 µM (active)
59 | COc1ccc(-c2c/c(=N\CCC(=O)O)c3cc(C)ccc3o2)cc1 | inactive
